Measurements as given in PubChem BioAssay (Tox21).
Records with an inconclusive call do not appear. Entries that show only a call come without a potency. Calls of active or inactive are those of the source. The call rests on the fitted dose curve; in most records, active means well fitted cell-killing curve with a large enough effect in the repeat runs; inconclusive means weak or mixed curves, or effect the other way; inactive means no such curve, though single readings can be large or run the other way.

Experiment: Caspase-3/7 induction in CHO-K1 cells by small molecules, qHTS cell viability counter screen (AID 1346979); further: nearly all actives have a fitted effect of over 35% in size
Conditions: CellTiter-Fluor fluorescence, 17 h; series mostly up to 92.4 µM
Excerpt: National Center for Advancing Translational Sciences [NCATS]
NIH Chemical Genomics Center [NCGC]
U.S. Environmental Protection Agency [EPA]
National Institutes of Environmental Health Sciences [NIEHS]
National Toxicology Program [NTP]
U.S. Food and Drug Administration [FDA]
Apoptosis is a process of programmed cell death and plays a central role in the development of multicellular organisms. It is a highly regulated process and induces cell death by activating caspases, which are the members of cysteine aspartic acid-specific protease (caspase) family. Caspases involved in apoptosis are classified by their mechanism of action as initiator caspases (caspase-2, -8, -9 and -10) and executioner caspases (caspase-3, -6, and -7). Inhibition of apoptosis results in number of cancers, autoimmune diseases, inflammatory diseases and viral infection. To identify small molecule compounds that induce apoptosis, a homogeneous, luminescent Caspase-Glo 3/7 assay was used. Wild type CHO-K1 cells were used to screen Tox21 libraries for identifying caspase-3/7 activity inducers. Also cytotoxicity of the compounds was tested in parallel by measuring the cell viability using CellTiter-Fluor assay system in the same wells.
Tox21 Assay Protocol Summary:
CHO-K1 cells were dispensed at 1,500 per well in 5uL of culture medium into white solid bottom 1536-well plates (Corning Life Sciences, Corning, NY) using a Multidrop Combi (Thermo Scientific, Waltham, MA) dispenser. The assay plates were incubated at 37 C and 5% CO2 for 5hr, and then 23nL of compounds dissolved in DMSO and positive control were transferred using a Pintool station (Wako, San Diego, CA). The assay plates were incubated at 37C and 5% CO2 for 17hr. For cytotoxicity read, after 16hr incubation at 37C, 1uL CellTiter-Fluor reagent (Promega Corporation, Madison, WI) was added to each well of the assay plates using Flying Reagent Dispenser (FRD, Aurora Discovery, San Diego, CA). After 1hr incubation at 37C and 5% CO2, the fluorescence signal was quantified using a ViewLux plate reader (PerkinElmer, Shelton, CT).
Potency means the concentration at half of the fitted maximal effect.

Structure (SMILES) | Potency
Cc1ccc(C(=O)C(C)CN2CCCCC2)cc1 (stereo not given) | inactive
NC(N)=N/N=C/c1c(Cl)cccc1Cl | 29.8 µM (active)
CCc1nn(C2CCCCC2)c2cc(C3(C#N)CCC(C(=O)O)CC3)ccc12 (stereo not given) | 27.3 µM (active)
CCCCCCCCN(C)C | inactive
O=C(O)[C@@H]1[C@H]2C[C@H]3c4[nH]c5ccccc5c4CCN3C[C@@H]2CC[C@@H]1O | inactive
OC(CCN1CCCCC1)(c1ccccc1)C1CCCCC1 (stereo not given) | inactive
OCC1CC2CC1C1CCC(CO)C21 (stereo not given) | inactive
Cc1ccc(O)c([C@H](CCN(C(C)C)C(C)C)c2ccccc2)c1 | inactive
C=Cc1c(C)c2cc3[nH]c(cc4nc(cc5nc(cc1[nH]2)C(C)=C5CCC(=O)O)C(CCC(=O)O)=C4C)c(C)c3C=C | 21.1 µM (active)
Nc1nc(CC(=O)O)cs1 | inactive
O=C1Nc2cc(Cl)ccc2Oc2ccccc21 | inactive
CC(=O)[C@@]1(O)CC[C@H]2[C@@H]3C[C@H](C)C4=CC(=O)CC[C@]4(C)[C@H]3CC[C@@]21C | inactive
COc1ccc([C@@H]2Sc3ccccc3N(CCN(C)C)C(=O)[C@@H]2OC(C)=O)cc1 | inactive
CC(C(=O)O)c1ccc(C(=O)c2ccccc2)s1 (stereo not given) | inactive
CCCCCCOC(=O)CCC | inactive
Cc1ncsc1CCO | inactive
C=CCCCCCC | inactive
CC(C)(C)c1ccc(OCC2CO2)cc1 (stereo not given) | 55.6 µM (active)
O=C(O)/C=C/c1cnc[nH]1 | inactive
COc1ccccc1OC(=O)Oc1ccccc1OC | inactive

Structure (SMILES) | Potency
O=C1CCCCCO1 | inactive
C=CC(=O)OCCOC(=O)CCC(=O)O | inactive
CC(C)c1ccccc1C(C)C | inactive
CCOC(=S)SSC(=S)OCC | inactive
CCCCCCCCCC(=O)OCC | inactive
COCCOCCOCCOCCOC | inactive
CCCC[C@H]1CN(CC2CCOCC2)C(=O)OC12CCN(C1(C)CCN(C(=O)c3c(C)ncnc3C)CC1)CC2 | inactive
Cc1cccc(Oc2ccccc2)c1 | inactive
CN1CCC(=C2c3ccccc3CCc3sccc32)CC1 | inactive
C=CC(=O)OCC(C)OCC(C)OCC(C)OC(=O)C=C (stereo not given) | 24.3 µM (active)
CCOC(=O)C1=NN(c2ccccc2)C(=O)C1 | inactive
CC(=O)N(O)CCCCCNC(=O)CCC(=O)N(O)CCCCCNC(=O)CCC(=O)N(O)CCCCCN | inactive
Oc1ccc(O)c2c(O)cccc12 | inactive
N#CCCNCCC#N | inactive
O=CNc1ccccc1 | inactive
CC[C@H](C)[C@@H](C(=O)O)n1sc2ccccc2c1=O | inactive
CC(=O)O[C@H]1C[C@@H]2CC[C@@H]3[C@H](CC[C@@]4(C)[C@H]3C[C@H]([N+]3(C)CCCCC3)[C@@H]4OC(C)=O)[C@@]2(C)C[C@@H]1N1CCCCC1 | inactive
CCOC(=O)[C@H](CCc1ccccc1)N[C@H]1CCc2ccccc2N(CC(=O)O)C1=O | 23.7 µM (active)
c1ccc(-c2nc[nH]c2-c2ccccc2)cc1 | inactive
CCCC(C)C | inactive
